Structures are written as SMILES. Records with an inconclusive call do not appear. A call without a number means that no potency is given here. Calls of active or inactive are those of the source. The call rests on the fitted dose curve; tested in HEK293 reporter line.

The test can be described thus: qHTS for Inhibitors of the Functional Ribonucleoprotein Complex (vRNP) of Lassa (LASV) Arenavirus: LASV Primary Screen - GLuc reporter signal (AID 1347082). Further: nearly all actives have a fitted effect of over 60% in size. The conditions noted are these: LASV minigenome vRNP, Gaussia luciferase reporter; series mostly up to 57.5 µM. Background: qHTS replaces the single test concentration by a dilution series.
Consider `CCCCCCCCCCCC(C)=O`, for which the Potency entry is “inactive”.

With `CC(C)(O[C@@H]1O[C@H](CO)[C@@H](O)[C@H](O)[C@H]1O)[C@@H]1CC=C(C(=O)O)CC1`, the Potency result is “inactive”.

With `O=C1/C(=C\c2ccc(O)c(O)c2)Oc2c1ccc(O[C@@H]1O[C@H](CO)[C@@H](O)[C@H](O)[C@H]1O)c2O`, the Potency result is “inactive”.

Regarding `O=c1cc(-c2ccccc2)oc2cc(O)ccc12`, the Potency result is “inactive”.

With `Cc1cc(O)c2c(c1O)C(=O)C(O)=C(O)C2=O`, the Potency result was “inactive”.

In the case of `CC1CCC(C(C)(C)S)C(=O)C1` (stereo unspecified), the Potency entry was “inactive”.

For `COc1cc2c(cc1O)[C@@H]1Cc3cc(OC)c(OC)cc3C(C2)N1C`, the Potency entry is “inactive”.

With `COc1cc2cc(Oc3ccc4ccc(=O)oc4c3)c(=O)oc2cc1O[C@@H]1O[C@H](CO)[C@@H](O)[C@H](O)[C@H]1O`, the Potency entry is “inactive”.

Regarding `O=c1c(O)c(-c2ccc(O[C@@H]3O[C@H](CO)[C@@H](O)[C@H](O)[C@H]3O)c(O)c2)oc2cc(O)cc(O)c12`, the Potency result is “inactive”.

For the molecule `Cc1ccccc1C(=O)c1ccc(Nc2ccc(Br)cc2N)cc1Cl`, the Potency result is “inactive”.

Consider `COc1c2n(C)ccc3c-2n(c(=O)c1=O)c1ccccc31`, for which the Potency entry is “inactive”.

In the case of `OCCNC1CCCc2c1[nH]c1ccc(-c3ccccc3)cc21` (stereo unspecified), the Potency result was “inactive”.

As to `O=C(O)c1cccc(Br)c1`, the Potency result was “inactive”.

In the case of `COc1n[nH]c2nncnc12`, the Potency entry was “inactive”.

For `CC1(C)C[C@H]2C3=CCC4[C@@]5(C)CC[C@H](O)[C@](C)(CO)C5CC[C@@]4(C)[C@]3(C)C[C@@H](O)[C@@]2(CO)[C@@H](O)[C@@H]1O` (stereo partly specified), the Potency entry is “inactive”.

Regarding `COc1ccc(-c2cc(=O)c3c(O)cc(OC4OC(COC5OC(C)C(O)C(O)C5O)C(O)C(O)C4O)cc3o2)cc1O` (stereo unspecified), the Potency result is “inactive”.

The values are drawn from PubChem BioAssay (NCATS).
